Holding throughout (assay): qHTS profiling for inhibitors of Plasmodium falciparum proliferation (AID 504749); note: nearly all actives have a fitted effect of over 60% in size
Details in all cases: P. falciparum in erythrocytes, SYBR Green DNA, 72 h; series mostly up to 28.7 µM

For assay [1], the system named is AA1029. In short, it runs like this:
(§1)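 Infected RBCs, 0.3% parasitemia/2.5% Hct final; cpd 72 h, 37 C, 5% CO2; lysis buffer with saponin/triton/SYBR Green I, o/n RT dark; FI 485/535; norm. to artemisinin (0.29 uM) and DMSO.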

For assay [2], the system named is AS120. An outline of the steps: as §1
The subject of assay [3] is C2A. An outline of the steps: as §1
The test system of assay [4] is CP201. An outline of the steps: as §1
For assay [5], the system named is CP203. An outline of the steps:
as §1

In assay [6] the test system is CP237. In short, it runs like this:
as §1

Assay [7] has as its system CP250. In short, it runs like this:
as §1

Assay [8] concerns CP256. In short, it runs like this: as §1
In assay [9] the test system is CP268. In short, it runs like this: as §1
Assay [10] concerns CP315. In short, it runs like this:
as §1

Assay [11] deals with CP325. In short, it runs like this: as §1
Assay [12] concerns DIV30. An outline of the steps:
as §1

The subject of assay [13] is HB3. An outline of the steps:
as §1

The test system of assay [14] is JCK. An outline of the steps:
as §1

Assay [15] has as its system N140. An outline of the steps: as §1
For assay [16], the system named is P94_40. An outline of the steps:
as §1

The subject of assay [17] is PAD. An outline of the steps: as §1
Assay [18] deals with SC27B. In short, it runs like this: as §1
The test system of assay [19] is TAB113. In short, it runs like this: as §1
Assay [20] relates to CP305. In short, it runs like this: as §1

Structures are written as SMILES. Records with an inconclusive call do not appear. The source made the active and inactive calls. Calls come from the whole dose curve; as a rule, active = well fitted inhibition curve with a large enough effect; inconclusive = small, poorly fitted or top-dose-only effect; inactive = flat fitted curve, though single readings scatter.
Potency is the fitted concentration of half-maximal effect.

`Nc1nc(F)nc2c1ncn2[C@@H]1O[C@H](CO)[C@@H](O)[C@H]1O`: the Potency result in [1], in [2], in assay [3], in assay [4], in [5] and in assay [6] was “inactive” each time. The Potency result in assay [7], in assay [8], in assay [9], in assay [10], in assay [11] and in assay [12] was “inactive” each time. For the same compound, the Potency entry in assay [13], in assay [14], in assay [15], in assay [16], in assay [17] and in assay [18] was “inactive” each time. In addition, the Potency entry in assay [19] was “inactive”.
Take `Cn1cc(C(=O)[C@@H]2CCc3[nH]cnc3C2)c2ccccc21`: the Potency result in [1], in [2], in assay [3], in assay [4], in assay [5] and in assay [6] was “inactive” in each case. Further, the Potency entry in [7], in assay [8], in assay [9], in assay [20], in assay [10] and in assay [11] was “inactive” in each case. Moreover, the Potency entry in assay [12], in assay [13], in assay [14], in assay [15], in assay [16] and in assay [17] was “inactive” throughout. Further, the Potency result in [18] and in [19] was “inactive” in each case.
In the case of `CCOC(=O)C(CCc1ccccc1)NC(C)C(=O)N1Cc2cc(OC)c(OC)cc2CC1C(=O)O` (stereo unspecified), the Potency in assay [2] was 5010 nM (active); in assay [12], 7570 nM (active); in [15], 3550 nM (active); in assay [17], 4470 nM (active); in assay [18] it was 7080 nM (active). The Potency result in assay [4], in assay [5], in assay [6], in [7], in assay [8] and in assay [9] was “inactive” throughout. The Potency entry in assay [20], in [10], in [11] and in [19] was “inactive” in each case.
`C[C@]12CC[C@@H]3c4ccc(O)cc4CC[C@H]3[C@@H]1CCC2OC(=O)CCC1CCCC1` (stereo partly specified): the Potency result in assay [1], in assay [2], in assay [3], in assay [4], in [5] and in assay [7] was “inactive” in each case. Also, the Potency entry in [8], in assay [9], in assay [20], in [10], in assay [11] and in assay [12] was “inactive” throughout. The Potency entry in assay [13], in assay [14], in assay [15], in assay [16], in assay [18] and in assay [19] was “inactive” each time.
Consider `CCN(CC)C(=O)[C@@]1(c2ccccc2)C[C@@H]1CN`, for which the Potency result in assay [1], in assay [2], in assay [3], in [4], in assay [5] and in assay [6] was “inactive” in each case. The Potency result in assay [7], in assay [8], in assay [9], in [20], in assay [10] and in assay [11] was “inactive” each time. Further, the Potency result in assay [12], in [13], in assay [14], in assay [15], in assay [16] and in assay [17] was “inactive” throughout. For the same compound, the Potency entry in assay [18] and in [19] was “inactive” throughout.
As to `CC(=O)O[C@]1(C(C)=O)CCC2C3CCC4=CC(=O)CCC4(C)C3(F)C(O)CC21C` (stereo partly specified), the Potency result in [1], in [2], in [3], in [4], in assay [5] and in [6] was “inactive” throughout. Besides, the Potency entry in assay [7], in assay [8], in [9], in assay [20], in [10] and in assay [11] was “inactive” each time. In addition, the Potency entry in assay [12], in assay [13], in [14], in [15], in assay [16] and in [17] was “inactive” throughout. Further, the Potency entry in assay [18] and in assay [19] was “inactive” in each case.
With `C=C(CC[C@@H](C)[C@H]1CCC2[C@]1(C)CC[C@]13C[C@@]14CCC(OC(=O)/C=C/c1ccc(O)c(OC)c1)C(C)(C)[C@@H]4CC[C@@]23C)C(C)C` (stereo partly specified), the Potency entry in [1], in [2], in assay [3], in [4], in [5] and in assay [6] was “inactive” in each case. Moreover, the Potency result in assay [7], in assay [8], in [9], in [20], in [10] and in [11] was “inactive” throughout. In addition, the Potency result in [12], in assay [13], in assay [14], in assay [15], in assay [16] and in [17] was “inactive” each time. The Potency entry in [18] and in assay [19] was “inactive” each time.
As to `C[N+]12CCCC[C@@H]1CCC(=C(c1cccs1)c1cccs1)C2` (stereo partly specified), the Potency in assay [1] was 8910 nM (active); in [2], 10000 nM (active); in [5] it was 16900 nM (active); in assay [9] it was 15100 nM (active); in assay [20], 10700 nM (active); in [12] it was 12000 nM (active). Further, the Potency in assay [14] was 10000 nM (active); in [15] it was 12600 nM (active); in assay [16], 7940 nM (active); in assay [17] it was 11200 nM (active); in assay [19] it was 11200 nM (active).
As to `Cc1c(C)c2c(c(C)c1O)CCC(C)(CCCC(C)CCCC(C)CCCC(C)C)O2` (stereo unspecified), the Potency result in assay [1], in assay [2], in assay [3], in assay [4], in assay [5] and in [6] was “inactive” in each case. Moreover, the Potency entry in assay [7], in assay [8], in assay [9], in assay [20], in [10] and in [11] was “inactive” throughout. Also, the Potency result in assay [12], in [13], in [14], in assay [15], in assay [16] and in assay [17] was “inactive” throughout. Moreover, the Potency entry in assay [18] and in assay [19] was “inactive” throughout.
In the case of `Nc1nc2[nH]cc(CCc3ccc(C(=O)NC(CCC(=O)O)C(=O)O)cc3)c2c(=O)[nH]1` (stereo unspecified), the Potency in assay [3] is 316 nM (active); in assay [6], 79.4 nM (active); in [7], 251 nM (active); in [8], 224 nM (active); in assay [10] it was 953 nM (active); in assay [13], 70.8 nM (active). Also, the Potency is 5620 nM (active) in assay [14], 3160 nM (active) in [15] and 224 nM (active) in [17].
With `C#C[C@]1(O)CC[C@H]2[C@H]3[C@H](CC[C@@]21C)C1=C(CC(=O)CC1)C[C@@H]3C`, the Potency entry in [1], in [2], in [3], in [4], in [5] and in assay [6] was “inactive” throughout. Further, the Potency entry in assay [7], in assay [8], in assay [9], in assay [20], in assay [10] and in assay [11] was “inactive” each time. Besides, the Potency entry in [13], in [14], in assay [15], in assay [16], in assay [17] and in [18] was “inactive” throughout. In addition, the Potency entry in assay [19] is “inactive”.
Regarding `N#C/C(=C1/SCC(c2ccccc2Cl)S1)n1ccnc1` (stereo unspecified), the Potency entry in [1], in [3], in assay [4], in [5], in assay [6] and in [7] was “inactive” throughout. The Potency entry in assay [8], in assay [9], in [20], in assay [10], in assay [11] and in assay [12] was “inactive” throughout. Moreover, the Potency entry in [13], in assay [14], in assay [16] and in assay [19] was “inactive” each time.
Consider `CC(C)C(=O)OCC(=O)[C@@]12OC(C3CCCCC3)O[C@@H]1CC1C3CCC4=CC(=O)C=C[C@]4(C)C3[C@@H](O)C[C@@]12C` (stereo partly specified), for which the Potency is 891 nM (active) in assay [1]; 794 nM (active) in assay [2]; 1260 nM (active) in assay [3]; 1410 nM (active) in [6]; 1120 nM (active) in assay [7]; 1120 nM (active) in [8]. In addition, the Potency in [20] was 849 nM (active); in assay [13] it was 1120 nM (active); in assay [14] it was 2510 nM (active); in assay [15], 794 nM (active); in assay [16] it was 891 nM (active); in assay [17] it was 1000 nM (active). Further, the Potency in assay [18] was 1260 nM (active); in assay [19] it was 1120 nM (active).

These data come from PubChem BioAssay (NCATS).
